Data reported in PubChem BioAssay AID368 (University of Pittsburgh Molecular Library Screening Center, 2006).
Screen size: about 65,000 compounds; about 85 (0.1%) were called active. The entries come from a sample that favours actives as a whole. Unmarked numbers belong to inactive results. Cut-off read from the data, not from the text of the source: active = inhibition above about 50%; inactive = the rest.

Target: M-phase inducer phosphatase 2 (Homo sapiens) (UniProt P30305)
Test: inhibitors of Cdc25B phosphatase catalytic domain, primary screen, biochemical, OMFP fluorescence (AID 368)
Conditions: recombinant Cdc25B, OMFP fluorescence Ex485/Em525; active compounds read high;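 compounds tested at 10 µM final in the well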

Sequence of M-phase inducer phosphatase 2 (Homo sapiens) (P30305 whole entry, looked up, the tested form may be a part): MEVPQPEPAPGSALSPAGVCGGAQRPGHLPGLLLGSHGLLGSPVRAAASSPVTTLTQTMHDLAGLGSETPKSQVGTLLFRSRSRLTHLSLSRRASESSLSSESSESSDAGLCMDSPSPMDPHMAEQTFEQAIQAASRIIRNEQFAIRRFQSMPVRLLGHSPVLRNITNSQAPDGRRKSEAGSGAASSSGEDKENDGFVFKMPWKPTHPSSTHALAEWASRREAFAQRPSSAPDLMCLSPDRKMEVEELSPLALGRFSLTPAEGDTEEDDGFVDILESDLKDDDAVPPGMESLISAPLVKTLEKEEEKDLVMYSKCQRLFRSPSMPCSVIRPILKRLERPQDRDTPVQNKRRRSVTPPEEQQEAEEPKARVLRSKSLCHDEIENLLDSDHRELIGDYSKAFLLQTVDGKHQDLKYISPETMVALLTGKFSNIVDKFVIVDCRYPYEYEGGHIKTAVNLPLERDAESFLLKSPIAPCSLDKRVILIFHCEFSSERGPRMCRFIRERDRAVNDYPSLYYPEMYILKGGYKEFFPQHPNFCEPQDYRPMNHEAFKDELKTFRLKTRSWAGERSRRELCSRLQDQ

Structure (SMILES) | inhibition
O=C(c1ccc(S(=O)(=O)N2CCOCC2)cc1)N1CCN(c2ccccc2)CC1 | 1.6%
CCCOc1ccc(CN(CCO)CCO)cc1C(=O)OC | 1.99%
CCOC(=O)C1=C(C)NC(C)=C(C(=O)OCC)C1C1=COCCO1 | 1.59%
CCOC(=O)N1CCN(CC(=O)n2c(C)c(C)c3ccccc32)CC1 | -1.72%
CCOC(=O)N1CCN(C(=O)CSc2ccc(Cl)cc2)CC1 | 3.41%
O=C(Nc1ccc2c(c1)nc1n2CCCCC1)c1cc(S(=O)(=O)N2CCOCC2)ccc1Cl | 7.55%
COc1ccc(S(=O)(=O)N(C)CC(=O)Nc2ccc3c(c2)OCCO3)cc1OC | -5.79%
COc1ccc(C)cc1NC(=O)c1[nH]c(C)c(C(C)=O)c1C | -7.67%
O=C(c1ccco1)N1CCN=C1SCc1cccc(Cl)c1 | -9.08%
CC1CN(C(=O)c2ccc3c(c2)OCO3)OC(c2ccccc2)O1 (stereo not given) | -8.81%
Fc1ccccc1C(c1nnnn1Cc1ccc2c(c1)OCO2)N1CCN(Cc2ccccc2)CC1 (stereo not given) | -4.84%
CC(C)C(c1nnnn1C1CCCC1)N1CCN(c2ccccc2F)CC1 (stereo not given) | -10.2%
COc1ccccc1Nc1ncnc2c1oc1ccccc12 | 14.9%
CC1Cc2ccccc2N1C(=O)Cn1cnc2ccccc2c1=O (stereo not given) | -1.71%
O=C(OCC(=O)c1cccs1)C1=COCCO1 | -13.5%
CC(=O)Nc1ccc(S(=O)(=O)NCCc2ccccc2)cc1 | -7.41%
CCCCSc1nnc(-c2ccc(C)cc2)o1 | -7.53%
O=S(=O)(Nc1ccc2nc(-c3ccco3)[nH]c2c1)c1ccccc1 | -8.83%
C=CCNc1nnc(SCC(=O)N2CCCCC2)c2ccccc12 | -10.6%
NS(=O)(=O)c1ccc(NS(=O)(=O)/C=C/c2ccccc2)cc1 | 4.88%
O=C(CN1C(=O)C2C3C=CC(C3)C2C1=O)NCCc1ccccc1Cl (stereo not given) | -3.46%
CC(C)Cc1cc(C(=O)NCCc2ccccc2)no1 | -7.12%
O=C(CN1C(=O)C2C3C=CC(C3)C2C1=O)NCC1COc2ccccc2O1 (stereo not given) | -2.93%
Cc1cc(C(F)(F)F)nn1-c1nc(-c2ccco2)cc(C(F)(F)F)n1 | -12.3%

Structure (SMILES) | inhibition
O=C(Nc1cccc(C(=O)N2CCCC2)c1)c1ccccc1 | -4.63%
COc1ccc(CCNC(=O)c2cc(-c3ccc4c(c3)OCO4)on2)cc1OC | -4.69%
CCn1ncc(C2=NOC(C(=O)N3CCN(c4ccccc4)CC3)C2)c1C (stereo not given) | -17.4%
CCN(CC)C(=O)C1CCC(C)(C(=O)O)C1(C)C (stereo not given) | -11.3%
c1ccc(CSc2nnc(-c3ccco3)n2Cc2ccccc2)cc1 | -11.9%
Cc1nc(Nc2ccc3c(c2)OCCO3)c2nnn(Cc3ccccc3Cl)c2n1 | -17.1%
CCCOP(=O)(c1ccc(N(C)C)cc1)C(O)c1cc(OC)c(OC)c(OC)c1 (stereo not given) | -0.929%
O=C(NC1CC2CCCC(C1)N2C(=O)N1CCCCC1)C1CCCCC1 (stereo not given) | 0.205%
Cc1noc(C)c1C(=O)NC(C)c1ccc2c(c1)OCO2 (stereo not given) | -2.76%
CCOC(=O)c1ccn(-c2nc(-c3ccco3)cc(C(F)(F)F)n2)n1 | -12.2%
Cc1ccc(S(=O)(=O)N2CCC(C(=O)OCC(=O)N3CC(=O)Nc4ccccc43)CC2)cc1 | -6.66%
O=C(CSc1nnc(-c2cccnc2)n1Cc1ccco1)c1ccc(Cl)c(Cl)c1 | 8.97%
CCOC(=O)c1cccc(NC(=O)C2CCCN(S(=O)(=O)c3cnc[nH]3)C2)c1 (stereo not given) | -1.24%
COc1cc(-c2noc(C3CCCN(S(=O)(=O)c4cccc(Cl)c4)C3)n2)cc(OC)c1OC (stereo not given) | 3.35%
CCc1c(C)nc2cc(-c3cccs3)[nH]n2c1=O | -13.1%
CC1CCCC(C)N1C(=O)CN1CCN(c2nc(-c3ccc(F)cc3)cs2)CC1 (stereo not given) | -8.69%
C[N+]1(CCNC(=O)/C=N/O)CCCCC1 | 15.7%
COc1ccc(C(=O)NCc2cn3ccccc3n2)cc1 | 8.6%
c1ccc(CSc2nnc(-c3ccco3)c(-c3ccco3)n2)cc1 | 50.3% (active)
Cc1cc(C)cc(NC(=O)N2CCC(NC(=O)c3ccc(F)cc3)CC2)c1 | 5.11%
COc1ccc(N2CCN(C3CC(=O)N(c4ccc5c(c4)OCCO5)C3=O)CC2)cc1 (stereo not given) | 5.32%
COc1ccc(OC)c(C2N(c3ccccn3)C(=O)C3CCCN32)c1 (stereo not given) | 6.93%
COCCNC(=O)CN(C(=O)CCC(=O)Nc1cc(C)on1)c1ccc(C)cc1C | 11.4%
O=c1cc(CSc2ccc(Cl)cc2)nc(N2CCOCC2)[nH]1 | 7.35%

Structure (SMILES) | inhibition
COc1ccc(-n2nc3c(c2NC(=O)Cc2cccc(C)c2)CS(=O)C3)cc1 (stereo not given) | -6.02%
COc1cc2cc(CN(CCN3CCCC3)C(=O)Nc3ccccc3Cl)c(=O)[nH]c2cc1OC | -1.08%
CCCC(=O)Nc1ccc(C(=O)NCCCn2ccnc2)cc1 | 2.06%
COc1cccc2c(C)c(C(=O)O)[nH]c12 | 50.5% (active)
CCOC(=O)c1ccc(-c2ccc(C(=O)Nc3cccnc3)o2)cc1 | -8.16%
CC1(C)CC(O)C(CCC(O)c2ccccc2)C(C)(C)N1 (stereo not given) | -23.8%
Cc1cc(Cl)c(S(=O)(=O)NCc2cccnc2)cc1OCC(N)=O | -3.27%
CC1CCCC(N2CCN(C(=O)c3ccc(F)cc3)CC2)C1 (stereo not given) | -7.26%
O=S(=O)(NCc1ccccn1)c1ccc(F)cc1 | -7.59%
CCOc1ccc(CCNC(=O)C(CC)n2nc(C)n3c(cc4sccc43)c2=O)cc1OCC (stereo not given) | -12.3%
Fc1ccccc1CCNc1nnnn1-c1ccccc1 | 0.973%
COc1ccc(-c2nnn(CC(=O)N(CCO)C(C(=O)NC3CCCC3)c3ccc(F)cc3)n2)cc1 (stereo not given) | -0.846%
O=C(O)C1CC=C(Cl)CC1C(=O)NCc1ccccc1 (stereo not given) | -4.83%
Cc1ccc(-c2csc3nnc(SCC(=O)NCc4ccco4)n23)cc1 | -17.7%
CCOC(=O)c1[nH]cnc1C(=O)NC1CCCCC1 | -0.873%
CCOC(=O)c1c(C)[nH]c(C(=O)NCc2ccccc2OC)c1C | 0.611%
N#Cc1ccc(COC(=O)Cn2nnc(-c3ccccc3)n2)cc1 | -19.8%
COCCCN1C(=O)c2ccc(C(=O)Nc3ccc(OC)cc3OC)cc2C1=O | -4.42%
O=C(Cn1c(-c2ccc(Cl)cc2)noc1=O)N1CCN(c2ccccc2F)CC1 | -5.95%
CCC(=O)Nc1cccc(NC(=O)CSc2nnnn2C2CCCC2)c1 | -2.8%
COc1cccc(N(C(=O)c2ccn[nH]2)C2(C(=O)Nc3c(C)cccc3C)CCCCC2)c1 | 4.58%
O=C(CCCn1c(=O)oc2ccccc21)Nc1cccnc1 | -11.7%
CCn1cc(C(=O)NCC2COc3ccccc3O2)c2cc(OC)c(OC)cc2c1=O (stereo not given) | -8.97%
O=C(c1ccccc1)c1ccc2nc(N3CCCCC3)c3nncn3c2c1 | -11.8%

Structure (SMILES) | inhibition
O=S(=O)(Nc1ccccc1N1CCOCC1)c1ccc(Cl)s1 | -16%
Cc1nn(Cc2ccc(Cl)c(Cl)c2)c(C)c1NC(=O)c1cc(C2CC2)on1 | -9.41%
CC(C)C1Cc2c(sc3c2c(=O)n(-c2ccccc2)c2nncn32)CO1 (stereo not given) | -39.8%
CCOC(=O)Cn1c(N)c(C(=O)OC)sc1=S | -11%
CC1(C)C(=O)Nc2ccccc2N1C(=O)COC(=O)Cn1cnc2ccccc2c1=O | -9.58%
COc1cc(-c2nc(S(=O)(=O)c3ccc(Cl)cc3)c(N(C)C)o2)cc(OC)c1OC | -3.74%
COc1cc(OC)c(C(=O)Nc2ccc(N(C)C)cc2)cc1OC | 4.05%
COc1ccccc1C1/C(=C(/O)c2ccc(OC(C)C)cc2)C(=O)C(=O)N1c1cc(C)on1 (stereo not given) | 22%
CC(C)c1ccc(N2CC(C(=O)Nc3nccs3)CC2=O)cc1 (stereo not given) | 3.74%
COc1ccc(-c2cc3n(n2)CCc2nc4ccccc4n2-3)cc1 | -0.418%
COc1ccc(-c2noc(-c3cccc(OC)c3OC)n2)cc1OC | -12.3%
COc1ccc(NS(=O)(=O)c2ccc(NC(C)=O)cc2)cc1OC | -8.27%
O=C(C1CCN(c2nnc(-n3cccc3)s2)CC1)N1CCc2ccccc2C1 | -4.75%
CCn1c(SCC(=O)Nc2cccc(F)c2)nnc1-c1cc2cc(Br)ccc2o1 | -5.35%
O=C(Nc1cccc(NC(=O)N2CCN(c3ccccc3)CC2)c1)N1CCN(c2ccccc2)CC1 | 76.4% (active)
CCn1c(SCC(=O)Nc2ccccc2F)nc2c(c1=O)SC(C)C2 (stereo not given) | -15.6%
COc1ccc(N2CC(C)Cn3c2nc2c3c(=O)n(Cc3ccccc3F)c(=O)n2C)c(OC)c1 (stereo not given) | 2.66%
CC(=O)N1CCC(C(=O)Nc2nc(-c3ccccc3)ns2)CC1 | -5.67%
O=C(Cc1ccccc1)n1nc(-c2ccccc2)nc1NCc1ccco1 | -11.6%
Cc1ccsc1C(C(=O)NC1CCCCC1)N(C(=O)Cc1cccs1)C1CC1 (stereo not given) | 4.04%
CC1(N2CCOCC2)CC2(O)C(=[N+]1[O-])CCc1nonc12 (stereo not given) | -12.9%
COc1ccc(-c2nc3n(c2Br)CCC3)cc1 | 2.84%
CCOC(=O)C1CCCN(C(=O)C2CCN(c3nnc(-n4cccc4)s3)CC2)C1 (stereo not given) | 6.02%
